Compounds without any hit were thinned out: in the full panel of roughly 83,000, 20% have a hit.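 Each cell line was grown in a 96-well plate and treated with one concentration of compound for 48 hours. Values below 10 were considered active.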 A number with no mark means an inactive call. The source made the active and inactive calls.
Assays:
Test in all cases: NCI-60 one-dose screen, 48 h (100 = growth as untreated, 0 = no growth, -100 = all killed)
Conditions in all cases: 10 µM unless noted
HCT-15 colon = tested on: HCT-15 colon
HT29 colon = tested on: HT29 colon
SNB-75 CNS = tested on: SNB-75 CNS
SNB-19 CNS = tested on: SNB-19 CNS
U251 CNS = tested on: U251 CNS
PC-3 prostate = tested on: PC-3 prostate
SK-MEL-5 melanoma = tested on: SK-MEL-5 melanoma
UACC-62 melanoma = tested on: UACC-62 melanoma
LOX IMVI melanoma = tested on: LOX IMVI melanoma
SK-MEL-28 melanoma = tested on: SK-MEL-28 melanoma
SK-MEL-2 melanoma = tested on: SK-MEL-2 melanoma
EKVX NSCLC = tested on: EKVX NSCLC
SN12C renal = tested on: SN12C renal
UO-31 renal = tested on: UO-31 renal
TK-10 renal = tested on: TK-10 renal
ACHN renal = tested on: ACHN renal
CAKI-1 renal = tested on: CAKI-1 renal
A498 renal = tested on: A498 renal
CCRF-CEM leukemia = tested on: CCRF-CEM leukemia
MOLT-4 leukemia = tested on: MOLT-4 leukemia

Row | SMILES | growth (HCT-15 colon) | growth (HT29 colon) | growth (SNB-75 CNS) | growth (SNB-19 CNS) | growth (U251 CNS) | growth (PC-3 prostate) | growth (SK-MEL-5 melanoma) | growth (UACC-62 melanoma) | growth (LOX IMVI melanoma) | growth (SK-MEL-28 melanoma) | growth (SK-MEL-2 melanoma) | growth (EKVX NSCLC) | growth (SN12C renal) | growth (UO-31 renal) | growth (TK-10 renal) | growth (ACHN renal) | growth (CAKI-1 renal) | growth (A498 renal) | growth (CCRF-CEM leukemia) | growth (MOLT-4 leukemia)
1 | Cc1c(Cn2cc(COc3ccc(Br)cc3)nn2)c(C)c(Cn2cc(COc3ccc(Br)cc3)nn2)c(C)c1Cn1cc(COc2ccc(Br)cc2)nn1 | 104% | 92.4% | 81.1% | 89.7% | 91.3% | 87.9% | 98.4% | 76.9% | 35% | 94.1% | 87.9% | 99.5% | 92.6% | 85.5% | 67.4% | 66.7% | 75.1% | 80.6% | 83% | 103%
2 | Oc1c(CNCCNCc2cc(Cl)cc(Cc3ccccc3)c2O)cc(Cl)cc1Cc1ccccc1 | 25.7% | 30.6% | 28.4% | 2.51% (active) | 17% | 40.9% | -13.2% (active) | -11.5% (active) | 4.57% (active) | 19.5% | 27.1% | 24% | 19.1% | -20% (active) | 36.8% | 10.3% | 6.39% (active) | 36.2% | 8.47% (active) | 18.2%
3 | CCc1cccc(Cl)c1 | 105% | 92.8% | 91% | 104% | 105% | 88.2% | 103% | 101% | 103% | 106% | 118% | 105% | 90.6% | 85.3% | 107% | 98.9% | 108% | 120% | 88.2% | 98.1%
4 | CC(C)(C)c1cc(C(=O)N2CCC(C(=O)NCCN)CC2)cc(C(C)(C)C)c1 | 103% | 80.5% | 79.4% | 88% | 88.2% | 92.5% | 95.4% | 89.3% | 99.6% | 101% | 97.4% | 84.7% | 89.5% | 93.3% | 98.4% | 108% | 80.7% | 56.6% | 94.8% | 98.5%
5 | CN(C)c1ccc(N=Nc2ccc3ccccc3c2)cc1 | 55.5% | 78.7% | 77.4% | 100% | 76.3% | 75.6% | 87.3% | 90.8% | 72.6% | 103% | 98.7% | 83.5% | 87% | 57% | 91.4% | 87.8% | 91.4% | 88.5% | 72% | 80.8%
6 | CCOC(=O)C(C(C)=O)c1nc2sc3cc(Cl)c(Cl)cc3n2c(=O)c1C#N (stereo not given) | 109% | 107% | 73% | 93% | 111% | 83.9% | 74.3% | 85.8% | 98.1% | 125% | 108% | 86% | 98.8% | 58.4% | 145% | 101% | 96.2% | 142% | 96.7% | 89.6%
7 | CN(C)CCOc1ccc(/C(=C(/CCCl)c2ccccc2)c2ccccc2)cc1 | 23.9% | -78.8% (active) | 36.8% | 36.2% | -54.6% (active) | 18.7% | -98.3% (active) | -21.7% (active) | -84.6% (active) | -30.3% (active) | 48.5% | 30% | 23.7% | 26.5% | 49.8% | 30.1% | 30.8% | 65.7% | -6.69% (active) | -4.84% (active)
8 | C=C(C)[C@@H]1CC[C@]2(COCCCN)CC[C@]3(C)[C@H](CC[C@@H]4[C@@](C)(CCCNCCCN)[C@H](C(=C)C)CC[C@]43C)[C@@H]12 | -53.4% [100 µM] (active) | -23.1% [100 µM] (active) | -74.1% [100 µM] (active) | -60.1% [100 µM] (active) | -51.5% [100 µM] (active) | -53.9% [100 µM] (active) | -55.1% [100 µM] (active) | -72.4% [100 µM] (active) | -49.7% [100 µM] (active) | -63.3% [100 µM] (active) | -59.3% [100 µM] (active) | -60.8% [100 µM] (active) | -52% [100 µM] (active) | -79.8% [100 µM] (active) | -62.4% [100 µM] (active) | -67.5% [100 µM] (active) | -77.1% [100 µM] (active) | -77% [100 µM] (active) | -26.9% [100 µM] (active) | -31.6% [100 µM] (active)
9 | COc1ccc(-c2c(C)nn3c(NCCN4CCOCC4)cc(C)nc23)cc1OC | 95.1% | 94.4% | 93.2% | 91.4% | 82.2% | 89.7% | 97.2% | 97.6% | 87.5% | 103% | 104% | 83.9% | 100% | 104% | 102% | 106% | 75.2% | 78% | 97.6% | 90.2%
10 | [2H]C1([2H])CCN(C(=O)C2CC2)c2cc(NS(=O)(=O)c3ccc(-c4cccc(C(N)=O)c4)cc3)ccc21 | 90.7% | 13.6% | 11.3% | 41.2% | 29.8% | 34.2% | 15.4% | 21.4% | 39.2% | 43.9% | 7.75% (active) | 72.7% | 43.7% | 77.8% | 64.2% | 73.5% | 72.3% | -0.663% (active) | 30.7% | 44.3%
11 | CCCCN(CCCC)CC(O)c1ccc(OCc2ccccc2)c2ccccc12 (stereo not given) | 69.7% | 19.1% | 80.4% | 96.7% | 98.2% | 63.6% | 101% | 95.5% | 60.8% | 109% | 99.4% | 75.5% | 94.6% | 28.9% | 78.2% | 71.7% | 26.3% | 97.2% | 72.7% | 15.8%
12 | COc1ccc(CC(C#N)c2ccc(Cl)cc2)cc1 (stereo not given) | 60.6% | 55.3% | 75.9% | 82.1% | 77.6% | 85.9% | 76.8% | 69.6% | 79.3% | 91.5% | 80% | 90% | 99.7% | 102% | 109% | 102% | 68.9% | 49.7% | 76.5% | 72.7%
13 | CCCCC(CC)COC(=O)C[N+](C)(C)CCOC(c1ccccc1)c1ccccc1 (stereo not given) | 96.2% | 28.3% | 10.8% | 40.7% | 30.8% | 19.5% | -79.8% (active) | -20.1% (active) | 1.39% (active) | 11.1% | -26.9% (active) | 57.9% | 43.2% | 95.6% | 53.7% | 101% | 97.4% | 101% | 20.4% | 40.7%
14 | O=C(OCc1ccc2c(Cl)cc(Cl)c(O)c2n1)N1CCN(C(=O)c2cc3cc(F)ccc3[nH]2)CC1 | 10.6% | 99.1% | 28.6% | 50.2% | 8.06% (active) | 15.8% | -33% (active) | 35.3% | 12.2% | 60.7% | 22.9% | 94.5% | 30.1% | 33.4% | 63.7% | 26.7% | 14.8% | -13.1% (active) | 13.4% | 17.3%
15 | CCN(CC)c1ccc2cc(C(Nc3ccc(Br)c(C(F)(F)F)c3)c3nnnn3C(C)(C)C)c(=O)oc2c1 (stereo not given) | 94.8% | 85.9% | 67.7% | 86.1% | 86.6% | 79.7% | 84.7% | 88.8% | 98% | 104% | 89.9% | 87.7% | 90.4% | 74% | 83.9% | 99.1% | 85% | 67.6% | 92.1% | 69.6%
